In assay [1] the target is Bile acid receptor (Homo sapiens) (UniProt Q96RI1). Briefly: ATG_IR1_CIS: Attagene CIS-FACTORIAL HepG2 Assay for human Nuclear Receptor Subfamily 1 Group H Member 4 (NR1H4), IR1 submotif (AID 2282946). The note with it: IR1 reporter transcription, actives raise or lower the signal. A digest of the protocol: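 HepG2 cells transiently transfected with multiplexed cis-element reporter units read endogenous transcription factor activity. After 24 h compound exposure, reporter mRNA was quantified by RT-PCR, fluorescent labelling, HpaI digestion and capillary electrophoresis; bidirectional fitting versus DMSO baseline.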
Chain of Bile acid receptor (Homo sapiens) (Q96RI1 whole entry, looked up): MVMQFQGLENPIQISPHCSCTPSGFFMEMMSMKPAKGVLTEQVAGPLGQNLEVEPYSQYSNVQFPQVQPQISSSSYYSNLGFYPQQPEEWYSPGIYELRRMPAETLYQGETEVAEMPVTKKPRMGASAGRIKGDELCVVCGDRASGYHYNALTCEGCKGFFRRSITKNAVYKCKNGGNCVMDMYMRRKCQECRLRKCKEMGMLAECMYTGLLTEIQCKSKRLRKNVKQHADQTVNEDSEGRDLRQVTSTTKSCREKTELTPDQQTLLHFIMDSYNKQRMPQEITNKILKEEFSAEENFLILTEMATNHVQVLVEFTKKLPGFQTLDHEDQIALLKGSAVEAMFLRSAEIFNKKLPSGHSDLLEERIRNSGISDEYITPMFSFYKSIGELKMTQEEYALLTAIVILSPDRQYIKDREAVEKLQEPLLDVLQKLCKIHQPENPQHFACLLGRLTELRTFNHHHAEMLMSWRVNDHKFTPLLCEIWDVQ

A short description of assay [2]: ATG_GRE_CIS: Attagene CIS-FACTORIAL HepG2 Assay for human Glucocorticoid Response Elements (GRE) (AID 2282947). The settings on record: HepG2 GRE cis-reporter, Attagene multiplex mRNA; actives raise or lower the signal. Put shortly: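 Reporter transcripts read by RT-PCR with capillary electrophoresis fluorescence after a 24 h chemical exposure of HepG2 cells transiently transfected with multiple cis-element reporter units. Gain or loss fitted against DMSO.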

A short description of assay [3]: ATG_ISRE_CIS: Attagene CIS-FACTORIAL HepG2 Assay for human Interferon Regulatory Factor 1 (IRF1) binding to an Interferon-Stimulated Response Element (ISRE) (AID 2282948). The settings on record: HepG2 ISRE cis-reporter (Attagene), mRNA transcription readout; actives raise or lower the signal. Put shortly: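 Read-out: fluorescent RT-PCR products resolved by capillary electrophoresis, reporting endogenous transcription factor activity via ISRE-driven reporter mRNA in transfected HepG2 cells dosed for 24 h; gain or loss fitted relative to DMSO.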

Assay [4] can be described thus: ATG_M_32_CIS: Attagene CIS-FACTORIAL HepG2 Assay for M32 Transcription Factor (Internal Marker) (AID 2282949).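 Also: background control marker of the multiplexed CIS panel rather than a real target.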 The settings on record: HepG2 Attagene cis-factorial M32 reporter, mRNA; actives raise or lower the signal. Put shortly:
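HepG2 human liver cells transiently transfected with cis-promoter-driven multiple reporter transcription units, dosed 24 h. Reporter mRNA quantified by RT-PCR, FAM-labelled primer extension, HpaI digest and capillary electrophoresis; bidirectional fit versus DMSO baseline.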

Assay [5] is described as follows: ATG_M_06_CIS: Attagene CIS-FACTORIAL HepG2 Assay for M06 Transcription Factor (Internal Marker) (AID 2282950). The note with it: HepG2 Attagene CIS-FACTORIAL M06 internal marker reporter; actives raise or lower the signal. A digest of the protocol:
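Fluorescence-labelled RT-PCR products from cis-promoter reporter units, cut with HpaI and resolved by capillary electrophoresis, give the signal. Cells are human HepG2, dosed for 24 h. Serves as background control, fitted relative to DMSO.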

The target in assay [6] is Hepatocyte nuclear factor 6 (Homo sapiens) (UniProt Q9UBC0). Briefly: ATG_HNF6_CIS: Attagene CIS-FACTORIAL HepG2 Assay for human Hepatocyte Nuclear Factor 6 (HNF6) (AID 2282952). The settings on record: HepG2 Attagene cis-factorial HNF6 reporter transcription; actives raise or lower the signal. Put shortly:
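Readout: fluorescent reporter-transcript fragments resolved by capillary electrophoresis after RT-PCR, reflecting endogenous factor activity in transfected HepG2. Exposure 24 h. Gain or loss of signal fitted bidirectionally against DMSO.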

For assay [7], the target named is Heat shock factor protein 1 (Homo sapiens) (UniProt Q00613). Briefly: ATG_HSE_CIS: Attagene CIS-FACTORIAL HepG2 Assay for human Heat Shock Transcription Factor 1 (HSE) (AID 2282953). The note with it: HepG2 HSE cis-reporter, Attagene RNA transcription; actives raise or lower the signal. A digest of the protocol:
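After a 24 h incubation with test chemical, transfected HepG2 cells were harvested for RNA; reporter transcripts were measured by RT-PCR and capillary electrophoresis. Values reflect gain or loss of signal relative to DMSO.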

The nature of assay [8]: ATG_MRE_CIS: Attagene CIS-FACTORIAL HepG2 Assay for human Metal Responsive Element (MRE) (AID 2282954). The note with it: HepG2 MRE cis-reporter transcription, Attagene multiplex; actives raise or lower the signal. A digest of the protocol:
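Endogenous MRE-dependent transcription read as reporter mRNA in transiently transfected human HepG2 cells at 24 h. RNA reverse-transcribed, PCR-amplified, labelled and resolved by capillary electrophoresis; gain or loss relative to DMSO.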

Assay [9] can be described thus: ATG_PBREM_CIS: Attagene CIS-FACTORIAL HepG2 Assay for human Phenobarbital-responsive Enhancer Module (PBREM) (AID 2282955). The note with it: HepG2 PBREM cis-reporter, Attagene multiplexed transcription; actives raise or lower the signal. Put shortly: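 HepG2 cells transiently transfected with multiple cis-regulated reporter transcription units; endogenous factor activity at the PBREM element measured as reporter mRNA 24 h after dosing, via RT-PCR and capillary electrophoresis of fluorescent fragments; bidirectional fitting versus DMSO.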

Assay [10] addresses Paired box protein Pax-6 (Homo sapiens) (UniProt P26367). Briefly: ATG_Pax6_CIS: Attagene CIS-FACTORIAL HepG2 Assay for human Paired Box 6 (PAX6) (AID 2282956). The settings on record: HepG2 CIS-FACTORIAL PAX6 reporter transcription, RNA readout; actives raise or lower the signal. A digest of the protocol:
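Readout: reporter transcript fluorescence after RT-PCR and capillary electrophoresis. Cells: HepG2, transiently transfected with cis-regulated MRTUs. Exposure 24 h. Gain or loss of signal fitted bidirectionally relative to DMSO.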

Assay [11] is described as follows: ATG_PPRE_CIS: Attagene CIS-FACTORIAL HepG2 Assay for human Peroxisome Proliferator-activated Response Element (PPRE) (AID 2282958). The note with it: HepG2 PPRE cis-element reporter, Attagene transcription factor profiling; actives raise or lower the signal. A digest of the protocol:
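HepG2 cells transiently transfected with multiplexed cis-element reporter units measure endogenous transcription factor activity. After 24 h compound exposure, reporter mRNA is quantified by RT-PCR, 6-FAM labeling, HpaI digestion and capillary electrophoresis; bidirectional fits are made against DMSO baseline.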

Assay [12] is described as follows: ATG_RORE_CIS: Attagene CIS-FACTORIAL HepG2 Assay for human RAR-related Orphan Receptor Element (RORE) (AID 2282959). The settings on record: HepG2 Attagene cis-factorial RORE reporter, mRNA; actives raise or lower the signal. A digest of the protocol: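 HepG2 cells transiently transfected with multiple cis-element reporter transcription units, exposed to chemical for 24 h. Reporter mRNA quantified by RT-PCR, 6-FAM primer-extension labeling, HpaI digestion and capillary electrophoresis; bidirectional fit versus DMSO baseline.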

The nature of assay [13]: ATG_Sox_CIS: Attagene CIS-FACTORIAL HepG2 Assay for human SRY-box transcription factor (SOX) (AID 2282960). The note with it: HepG2 Attagene cis-factorial SOX reporter, mRNA; actives raise or lower the signal. A digest of the protocol: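 HepG2 cells transiently transfected with cis-element-driven multiple reporter transcription units, dosed 24 h; reporter mRNA measured by RT-PCR, FAM labelling, HpaI digestion and capillary electrophoresis. Bidirectional fit versus DMSO baseline.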

The target of assay [14] is Transcription factor Sp1 (Homo sapiens) (UniProt P08047). As to the kind of experiment: ATG_Sp1_CIS: Attagene CIS-FACTORIAL HepG2 Assay for human Specificity Protein 1 (Sp1) (AID 2282961). The note with it: HepG2 Sp1 cis-reporter transcription, actives raise or lower the signal. A digest of the protocol: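 HepG2 cells transiently transfected with multiple reporter transcription units driven by cis-regulatory elements; Sp1-responsive reporter mRNA measured 24 h after dosing by RT-PCR and capillary electrophoresis fluorescence, fitted bidirectionally against DMSO baseline.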
Chain of Transcription factor Sp1 (Homo sapiens) (P08047 whole entry, looked up): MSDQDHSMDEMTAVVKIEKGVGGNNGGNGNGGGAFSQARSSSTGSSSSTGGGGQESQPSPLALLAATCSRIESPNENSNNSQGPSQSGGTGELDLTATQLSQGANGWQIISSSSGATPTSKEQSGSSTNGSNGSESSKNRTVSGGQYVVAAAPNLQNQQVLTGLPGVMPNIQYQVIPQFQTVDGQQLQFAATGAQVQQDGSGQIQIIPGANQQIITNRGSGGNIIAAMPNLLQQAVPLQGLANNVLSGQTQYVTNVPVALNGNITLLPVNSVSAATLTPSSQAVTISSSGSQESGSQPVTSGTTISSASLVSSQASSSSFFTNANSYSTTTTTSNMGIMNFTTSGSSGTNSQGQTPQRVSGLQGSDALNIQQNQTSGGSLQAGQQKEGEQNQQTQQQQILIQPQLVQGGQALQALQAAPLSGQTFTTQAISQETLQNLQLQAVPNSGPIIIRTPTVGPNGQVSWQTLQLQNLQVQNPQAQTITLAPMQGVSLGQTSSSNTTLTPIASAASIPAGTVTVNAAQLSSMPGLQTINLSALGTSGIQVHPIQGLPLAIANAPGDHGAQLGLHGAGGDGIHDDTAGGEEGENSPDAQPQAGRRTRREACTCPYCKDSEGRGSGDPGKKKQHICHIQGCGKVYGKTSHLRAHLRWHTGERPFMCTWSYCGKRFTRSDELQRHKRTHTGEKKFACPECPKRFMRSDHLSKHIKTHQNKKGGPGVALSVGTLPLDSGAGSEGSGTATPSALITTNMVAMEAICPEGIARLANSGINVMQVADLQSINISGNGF

Assay [15] is described as follows: ATG_SREBP_CIS: Attagene CIS-FACTORIAL HepG2 Assay for human Sterol Regulatory Element Binding (SREBP) (AID 2282962). The settings on record: HepG2 Attagene cis-factorial SREBP reporter, mRNA; actives raise or lower the signal. A digest of the protocol: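 Readout: fluorescent reporter-transcript peaks resolved by capillary electrophoresis after RT-PCR. Cells were human HepG2 carrying transfected cis-promoter reporter constructs, dosed for 24 h. Gain or loss of signal was fitted against DMSO controls.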

Assay [16] has as its target Signal transducer and activator of transcription 3 (Homo sapiens) (UniProt P40763). Briefly: ATG_STAT3_CIS: Attagene CIS-FACTORIAL HepG2 Assay for human Signal Transducer and Activator of Transcription 3 (STAT3) (AID 2282963). The settings on record: HepG2, Attagene cis-factorial STAT3 reporter transcription; actives raise or lower the signal. Put shortly: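 Readout is reporter transcript quantified by RT-PCR and capillary electrophoresis, with 6-FAM primer extension and HpaI digestion. Total RNA is taken 24 h after dosing transiently transfected HepG2 carrying cis-regulated reporter units. Bidirectional fit against DMSO.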

A short description of assay [17]: ATG_TA_CIS: Attagene CIS-FACTORIAL HepG2 Assay for human TA Basal Promoter (AID 2282964). The settings on record: HepG2 Attagene CIS-factorial TA basal promoter reporter; actives raise or lower the signal. Put shortly: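 Multiplexed mRNA reporter assay, HepG2, 24 h. Reporter cDNA amplified, 6-FAM primer-extended, HpaI-cut, CE-sized; DMSO = negative control and baseline.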

A short description of assay [18]: ATG_TCF_b_cat_CIS: Attagene CIS-FACTORIAL HepG2 Assay for human T-Cell-Factor with beta-catenin (TCF/b-cat) (AID 2282965). The settings on record: HepG2 TCF/beta-catenin cis-reporter transcription, actives raise or lower the signal. Put shortly:
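Endogenous TCF/LEF activity read as reporter transcript level via RT-PCR and capillary electrophoresis fluorescence in transfected HepG2, 24 h exposure; gain or loss of signal fitted against DMSO controls.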

For assay [19], the target named is Hypoxia-inducible factor 1-alpha (Homo sapiens) (UniProt Q16665). Briefly: ATG_HIF1a_CIS: Attagene CIS-FACTORIAL HepG2 Assay for human Hypoxia Inducible Factor 1 (HIF1A) (AID 2282951). The note with it: HepG2 Attagene cis-factorial HIF1a reporter transcription; actives raise or lower the signal. Put shortly:
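HepG2 cells transiently transfected with multiplexed cis-promoter reporter units; reporter mRNA read 24 h after dosing by RT-PCR, 6-FAM primer-extension labelling, HpaI digestion and capillary electrophoresis. Bidirectional fit versus DMSO baseline.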

Assay [20] in a line: ATG_PXRE_CIS: Attagene CIS-FACTORIAL HepG2 Assay for human Pregnane X Receptor Element (PXRE) (AID 2282957). The note with it: HepG2 Attagene CIS-FACTORIAL PXRE reporter, mRNA; actives raise or lower the signal. Put shortly: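 Read-out: fluorescence of reporter-specific RT-PCR products resolved by capillary electrophoresis, fitted bidirectionally relative to DMSO. Human HepG2 liver cells carried transfected cis-promoter reporter units and were exposed to chemicals for 24 h.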

Molecules are shown by their SMILES. Active and inactive are the calls of the source. The calls were made as follows: active = hit-call score of the fitted dose curve at least 0.9, where 1 is the maximum; inactive = score below 0.9.

Chain of Paired box protein Pax-6 (Homo sapiens) (P26367 whole entry, looked up): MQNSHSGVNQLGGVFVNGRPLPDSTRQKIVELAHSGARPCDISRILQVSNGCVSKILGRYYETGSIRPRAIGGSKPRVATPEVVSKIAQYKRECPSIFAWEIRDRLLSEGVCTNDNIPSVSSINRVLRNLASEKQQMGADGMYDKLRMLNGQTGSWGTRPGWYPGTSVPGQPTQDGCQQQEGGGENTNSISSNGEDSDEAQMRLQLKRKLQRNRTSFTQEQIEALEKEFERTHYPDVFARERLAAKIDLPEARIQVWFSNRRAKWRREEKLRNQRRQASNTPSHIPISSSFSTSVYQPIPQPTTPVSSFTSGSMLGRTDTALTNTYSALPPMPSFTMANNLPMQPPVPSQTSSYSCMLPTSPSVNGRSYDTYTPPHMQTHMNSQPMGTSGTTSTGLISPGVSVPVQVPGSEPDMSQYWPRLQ
Chain of Heat shock factor protein 1 (Homo sapiens) (Q00613 whole entry, looked up): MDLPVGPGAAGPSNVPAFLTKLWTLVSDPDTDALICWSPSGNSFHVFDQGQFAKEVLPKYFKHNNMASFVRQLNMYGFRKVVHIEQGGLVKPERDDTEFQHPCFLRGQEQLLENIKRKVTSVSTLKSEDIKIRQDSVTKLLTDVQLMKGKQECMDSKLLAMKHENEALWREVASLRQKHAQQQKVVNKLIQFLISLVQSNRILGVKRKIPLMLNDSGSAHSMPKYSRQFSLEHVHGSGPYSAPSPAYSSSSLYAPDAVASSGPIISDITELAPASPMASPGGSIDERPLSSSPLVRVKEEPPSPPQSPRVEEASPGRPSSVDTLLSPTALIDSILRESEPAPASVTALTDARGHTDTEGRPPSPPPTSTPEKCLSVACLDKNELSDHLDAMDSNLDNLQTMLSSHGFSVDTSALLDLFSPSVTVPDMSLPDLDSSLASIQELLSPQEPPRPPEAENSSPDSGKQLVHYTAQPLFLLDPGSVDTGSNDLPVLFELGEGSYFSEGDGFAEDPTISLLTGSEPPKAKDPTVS
Chain of Signal transducer and activator of transcription 3 (Homo sapiens) (P40763 whole entry, looked up): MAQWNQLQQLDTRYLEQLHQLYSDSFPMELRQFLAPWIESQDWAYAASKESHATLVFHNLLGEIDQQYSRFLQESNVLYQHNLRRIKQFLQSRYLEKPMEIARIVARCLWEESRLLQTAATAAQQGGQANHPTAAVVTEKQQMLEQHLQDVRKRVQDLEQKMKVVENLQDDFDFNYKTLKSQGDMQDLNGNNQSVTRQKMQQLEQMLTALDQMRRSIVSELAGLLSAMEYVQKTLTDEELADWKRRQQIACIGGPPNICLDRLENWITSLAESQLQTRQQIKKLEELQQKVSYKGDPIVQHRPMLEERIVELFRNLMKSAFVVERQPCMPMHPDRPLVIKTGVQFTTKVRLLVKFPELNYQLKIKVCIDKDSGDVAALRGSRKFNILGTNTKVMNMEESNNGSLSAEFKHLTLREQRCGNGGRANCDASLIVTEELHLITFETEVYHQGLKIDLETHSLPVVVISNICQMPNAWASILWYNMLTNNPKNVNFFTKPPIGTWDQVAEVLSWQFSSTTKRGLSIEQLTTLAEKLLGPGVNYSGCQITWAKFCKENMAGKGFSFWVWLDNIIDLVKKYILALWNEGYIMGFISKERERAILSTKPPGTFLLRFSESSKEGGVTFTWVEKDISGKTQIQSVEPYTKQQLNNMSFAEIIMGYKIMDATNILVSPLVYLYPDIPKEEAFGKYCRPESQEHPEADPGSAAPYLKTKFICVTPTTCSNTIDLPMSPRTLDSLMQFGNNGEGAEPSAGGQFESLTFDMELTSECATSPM
Chain of Hepatocyte nuclear factor 6 (Homo sapiens) (Q9UBC0 whole entry, looked up, the tested form may be a part): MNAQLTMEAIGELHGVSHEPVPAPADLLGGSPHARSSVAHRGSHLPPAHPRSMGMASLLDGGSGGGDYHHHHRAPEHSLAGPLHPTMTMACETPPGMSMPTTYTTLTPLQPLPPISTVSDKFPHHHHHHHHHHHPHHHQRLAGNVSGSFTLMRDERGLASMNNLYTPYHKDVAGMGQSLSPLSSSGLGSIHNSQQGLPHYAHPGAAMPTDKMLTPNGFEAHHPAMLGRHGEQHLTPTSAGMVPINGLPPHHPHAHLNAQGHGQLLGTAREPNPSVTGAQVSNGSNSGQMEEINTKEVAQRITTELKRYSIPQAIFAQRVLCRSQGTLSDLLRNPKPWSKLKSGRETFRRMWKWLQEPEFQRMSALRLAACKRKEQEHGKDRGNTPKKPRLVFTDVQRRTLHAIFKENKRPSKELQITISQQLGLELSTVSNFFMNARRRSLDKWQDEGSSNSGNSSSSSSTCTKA
Chain of Hypoxia-inducible factor 1-alpha (Homo sapiens) (Q16665 whole entry, looked up): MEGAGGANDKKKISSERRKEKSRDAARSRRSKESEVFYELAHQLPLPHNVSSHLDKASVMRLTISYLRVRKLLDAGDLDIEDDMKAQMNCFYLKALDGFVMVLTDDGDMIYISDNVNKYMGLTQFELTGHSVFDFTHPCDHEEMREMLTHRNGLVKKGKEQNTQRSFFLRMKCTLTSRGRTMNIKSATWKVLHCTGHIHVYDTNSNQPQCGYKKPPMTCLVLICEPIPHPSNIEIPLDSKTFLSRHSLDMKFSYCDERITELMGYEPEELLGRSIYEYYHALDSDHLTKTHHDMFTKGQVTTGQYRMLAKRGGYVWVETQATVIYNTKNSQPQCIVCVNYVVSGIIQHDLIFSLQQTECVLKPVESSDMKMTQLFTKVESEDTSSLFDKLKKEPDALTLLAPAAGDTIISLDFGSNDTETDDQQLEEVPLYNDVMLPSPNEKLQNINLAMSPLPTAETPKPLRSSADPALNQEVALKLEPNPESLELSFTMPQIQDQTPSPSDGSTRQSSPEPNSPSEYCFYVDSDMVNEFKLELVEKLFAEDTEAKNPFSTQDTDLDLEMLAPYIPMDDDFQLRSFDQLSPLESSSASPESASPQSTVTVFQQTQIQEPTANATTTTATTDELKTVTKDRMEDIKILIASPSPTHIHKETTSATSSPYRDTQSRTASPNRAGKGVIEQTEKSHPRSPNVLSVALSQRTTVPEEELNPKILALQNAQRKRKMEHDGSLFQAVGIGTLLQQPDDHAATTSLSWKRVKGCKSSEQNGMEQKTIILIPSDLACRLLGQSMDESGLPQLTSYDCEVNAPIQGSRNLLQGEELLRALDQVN

For `O=C(Nc1cccc(C(F)(F)F)c1)c1cc(Br)cc(Br)c1O`, the AC50 was 66.7 µM (active) in [1]; 100 µM (active) in assay [3]; 46.2 µM (active) in [7]; 85.8 µM (active) in [8]; 1.89 µM (active) in assay [9]; 78.9 µM (active) in assay [10]. For the same compound, the AC50 in assay [12] was 2.29 µM (active); in [13], 79.3 µM (active); in assay [14] it was 100 µM (active); in assay [15] it was 21.5 µM (active); in assay [17], 43.9 µM (active); in assay [18] it was 128 µM (active). Moreover, the outcome in assay [2], in assay [4], in assay [5], in [6], in [11] and in [16] was inactive.

In the case of `c1ccc2c(c1)ccc1cc3c(ccc4ccccc43)cc12`, the outcome in assay [1], in [2], in assay [3], in assay [4], in [5] and in [6] was inactive. In addition, the call in [7], in assay [8], in [10], in assay [20], in [12] and in [13] was inactive. For the same compound, the outcome in assay [14], in assay [15], in [16] and in [17] was inactive. Besides, the AC50 in assay [19] is 0.364 µM (active).

As to `CCCCCCC(O)CO` (stereo unspecified), the call in assay [1], in assay [2], in [3], in assay [4], in assay [5] and in assay [6] was inactive. For the same compound, the compound was called inactive in assay [7], in [8], in assay [9], in [10], in [20] and in [12]. The result in assay [13], in assay [14], in [16], in assay [17] and in assay [18] was inactive.

`COC(=O)C1=C(C)NC(C)=C(C(=O)OCC(C)C)C1c1ccccc1[N+](=O)[O-]` (stereo unspecified): the result in [1], in assay [2], in assay [4], in assay [5], in [8] and in [10] was inactive. In addition, the compound was called inactive in [13], in assay [14], in assay [15], in [16], in [17] and in assay [18]. Moreover, the AC50 in [3] was 11.1 µM (active); in assay [19] it was 18 µM (active).

As a reminder, the AC50 is the concentration at which the activity in the assay is half-maximal.

Source of the values: PubChem BioAssay (EPA / NIEHS).
